Each compound was assayed on RAF1. Details: concentration: 1 μM, replicates: in singlicate; n = 1.
In the case of `COc1ccc(Nc2nccc(N3CCC(NC(=O)C(C)c4ccc(Cl)cc4)CC3)n2)cc1` (stereo not drawn) [GSK1379812], the “%Inh” value is reported as 60%. For `CC(=O)c1c(C)c2cnc(Nc3ccc(N4CCNCC4)cn3)nc2n(C2CCCC2)c1=O`, the “%Inh” value was 0%. `Nc1nccc(-c2c(-c3ccc(F)cc3)ncn2C2CCN(Cc3ccccc3)CC2)n1` [SB-219980] was tested, and the “%Inh” value was 0%. `Fc1ccc(-c2nc3n(c2-c2ccncc2)CCS3)cc1` [GI98581] was tested, and the “%Inh” value was 20%. For `COc1cccc(CNC(=O)NC2CCN(c3ccnc(Nc4ccc(F)cc4)n3)C2)c1` (stereo not drawn) [GSK1379723], the “%Inh” value was 12%. With `c1ccc(-c2ccnc3[nH]ccc23)cc1` [SB-693578] the “%Inh” value was 41%. In the case of `Cc1ccc(NC(=O)c2ccc(Cl)cc2)cc1-c1ccc(C(=O)Nc2ccncc2)cc1` [GSK1398467], the “%Inh” value is reported as 35%. For `CNCc1ccc2nc(NC(=O)c3ccc(C(C)(C)C)cc3)cn2c1`, the “%Inh” value was 11%. `COc1ccc(-c2coc3ccc(-c4nnc(C)o4)cc23)cc1` was tested, and the “%Inh” value was 11%. In the case of `O=C(Nc1n[nH]c2nc(-c3ccco3)c(Br)cc12)C1CCN(Cc2ccccc2)C1.O=C(O)[C@H](O)[C@@H](O)C(=O)O` (stereo not drawn) [SB-742034], the “%Inh” value is reported as 15%. `Cc1c(Cn2c(C)c(C)n3c(=O)cc(N4CCOCC4)nc23)cccc1C(F)(F)F` [GSK2328680] was tested, and the “%Inh” value was 13%. In the case of `COC(=O)C(NC(=O)NC1CCN(c2ccnc(Nc3ccc(F)cc3)n2)C1)c1ccccc1` (stereo not drawn) [GSK1379712], the “%Inh” value is reported as 0%. `Cc1ccc(NC(=O)Nc2ccc(Cl)cc2)cc1-c1ccc(C(=O)Nc2ccncc2)cc1` [GSK1398472] was tested, and the “%Inh” value was 87%. For `Cc1ccc(-c2nc(Nc3ccncc3)c3ccccc3n2)s1` [GSK189015], the “%Inh” value was 12%. With `CC(C)c1cc(-c2ccc3c(N)n[nH]c3c2)nc(N)n1` [GSK2250882] the “%Inh” value was 0%. For `CC(=O)c1cccc(NC(=O)NC2CCN(c3ccnc(Nc4ccc(F)cc4)n3)C2)c1` (stereo not drawn) [GSK1379710], the “%Inh” value was 13%. In the case of `Cc1ccccc1Cn1ccn2c(=O)cc(N3CCOCC3)nc12` [GSK2269905], the “%Inh” value is reported as 8%. With `CNc1nc(-c2ccc3c(N)n[nH]c3c2)cc(N2C[C@@H](C(=O)Nc3ccccc3)CC[C@H]2C)n1` [GSK2298859] the “%Inh” value was 4%. In the case of `Fc1ccc(-c2nc[nH]c2-c2ccncc2)cc1` [SB-217360], the “%Inh” value is reported as 18%. With `Cc1cccc2c(-c3ccncn3)c(-c3ccc(F)cc3)nn12` [GW515532] the “%Inh” value was 0%. `COc1ccc(Nc2nccc(NCCNC(=O)Nc3cc(C)ccc3C)n2)cc1` [GSK1379899] was tested, and the “%Inh” value was 3%. For `CS(=O)(=O)CCNCc1nc(-c2ccc3ncnc(Nc4ccc(OCc5ccccc5)c(Cl)c4)c3c2)cs1.Cl` [GW582764], the “%Inh” value was 13%. In the case of `NS(=O)(=O)c1cccc(N/C=C2\C(=O)Nc3ccc(S(=O)(=O)Cc4c(Cl)cccc4Cl)cc32)c1` [GSK398099], the “%Inh” value is reported as 15%. In the case of `CC(=O)c1c(C)c2cnc(Nc3ccn(C)n3)nc2n(C2CCCC2)c1=O`, the “%Inh” value is reported as 0%. In the case of `Cn1cncc1-c1cc2c(Nc3ccc(OCc4ccccc4)cc3)ncnc2cn1` [GW281179], the “%Inh” value is reported as 34%. With `COc1ccc(CSc2nnc(-c3ccc4c(c3)CCO4)o2)cc1` the “%Inh” value was 0%. `CN1c2ccc(-c3ccc(C(N)=O)cc3)cc2-c2[nH]ncc2S1(=O)=O` was tested, and the “%Inh” value was 11%. `CC(C)c1ccc(O)cc1Nc1ccnc2ccc(C(F)(F)F)cc12` [GW482059] was tested, and the “%Inh” value was 0%. In the case of `O=C(Nc1n[nH]c2nc(-c3cccs3)c(Br)cc12)C1CCCC1` [SB-743341], the “%Inh” value is reported as 6%. For `CS(=O)(=O)CCNCc1nc(-c2ccc3ncnc(Nc4ccc5c(cnn5Cc5ccccc5)c4)c3c2)cs1.Cl.Cl` [GW569716], the “%Inh” value was 13%. For `Cl.Cl.Cl.N#Cc1ccc(CCNc2nccc(-c3cccc(CN4CCNCC4)c3)n2)cc1` [GSK2137462], the “%Inh” value was 12%. With `Fc1ccc(-c2nn3cccc(F)c3c2-c2ccncc2)cc1` [GW475620] the “%Inh” value was 17%. With `COc1ccc(CSc2nnc(-c3ccc4ncsc4c3)o2)cc1C(F)(F)F` the “%Inh” value was 7%. With `Cc1ccc(NC(=O)Nc2ccccc2F)cc1-c1ccc(C(=O)Nc2ccncc2)cc1` [GSK1398477] the “%Inh” value was 70%. For `O=C1NC(=O)C(c2ccc(Cl)cc2)=C1Nc1cccc(Cl)c1` [SB-317651], the “%Inh” value was 22%. For `CNc1nc(-c2ccc3c(N)n[nH]c3c2)cc(N2C[C@@H](C(=O)NC3CCCCC3)OC[C@H]2C)n1` [GSK2375584], the “%Inh” value was 14%.
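Further: KINOMEscan kinase panel screen.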
